The text below walks through data of PubChem BioAssay AID588493 (Sanford-Burnham Center for Chemical Genomics, 2011).

Among all 360,000 compounds or so, about 2,100 (0.58%) were called active.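 The calls were made as follows: active = inhibition at 20 µM, scaled to each plate's controls, above about 33% (limit read from the data); inactive = the rest.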 What follows is part of a selection rich in actives, with near analogues and random picks from the rest.

The target of the experiment is 26S proteasome non-ATPase regulatory subunit 14 (Homo sapiens) (UniProt O00487). Nature of the experiment: inhibition of 26S proteasome subunit Rpn11 – biochemical, fluorescence polarization, uHTS, primary screen (AID 588493). The following applies: human 26S proteasome, Ub4-pepOG fluorescence polarization; at 20 µM; active compounds read high; 20S core pre-blocked with epoxomicin.
Chain of 26S proteasome non-ATPase regulatory subunit 14 (Homo sapiens) (O00487 whole entry, looked up): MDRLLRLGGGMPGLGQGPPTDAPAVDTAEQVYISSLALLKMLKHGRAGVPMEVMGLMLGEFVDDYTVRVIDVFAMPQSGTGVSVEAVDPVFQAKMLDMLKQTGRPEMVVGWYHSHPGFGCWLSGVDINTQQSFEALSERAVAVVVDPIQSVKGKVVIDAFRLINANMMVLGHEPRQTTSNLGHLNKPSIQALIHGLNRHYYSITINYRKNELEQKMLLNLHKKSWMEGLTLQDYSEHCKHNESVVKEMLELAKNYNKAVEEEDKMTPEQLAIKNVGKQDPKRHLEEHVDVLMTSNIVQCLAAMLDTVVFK
As for `Cc1nc(N)sc1N=Nc1c(C)n(C)n(-c2ccccc2)c1=O`, the inhibition was 8.3% (inactive). Consider `C=CC[n+]1c(-c2ccc(C)cc2)csc1NNC(=O)Nc1ccccc1`, for which the inhibition is 42.6% (active). Under `Cc1cc[n+](-c2[nH]c(=O)sc2/C=N/NC(=O)c2ccccc2[O-])cc1C` stands -29.4% (inactive); under `CN(C)c1ccc(-n2cccc2/C=N/n2cnnc2)cc1`, 1.5% (inactive); under `COc1ccc(CC(=O)Nc2ccc(-c3nnc(-c4ccc(C)cc4)o3)cc2)cc1`, 32.7% (active).

For `Cc1ccc(NC(=O)c2c(NC(=O)CCC(=O)O)sc3c2CCCCC3)cc1`, the inhibition was 40.1% (active). Next, `CCN1C(=O)[C@@H]2[C@@H](c3ccc(-c4ccccc4)cc3)N3CCCC[C@@]3(C(=O)OC)[C@@H]2C1=O`: 7% (inactive); `CC(C)Cn1c(=O)c2ccccc2n2c(CCC(=O)NCc3ccccn3)nnc12`: 4.1% (inactive); `CCCOC(=O)c1ccc(N2C(=O)c3ccccc3C2=O)cc1`: 0.9% (inactive).

Turning to `O=C(Oc1ccccc1C(=S)N1CCCCC1)c1cc([N+](=O)[O-])cc([N+](=O)[O-])c1`, the inhibition is 1.8% (inactive).

As to `O=C(COCc1cc(-c2ccc3c(c2)OCO3)on1)N1CCN(c2cccc(Cl)c2)CC1`, the inhibition was 6.1% (inactive). Next, `CC(C)=C(NC(=O)c1ccco1)C(=O)NCCc1nc2ccccc2[nH]1`: -7.6% (inactive); `COc1cc(/C=N/NC(=O)c2cccnc2)ccc1OC(=O)c1cccc(Br)c1`: -13.5% (inactive). Under `O=C(NCc1ccco1)C1CCCN(S(=O)(=O)c2ccccc2)C1` (stereo not given) stands -4.7% (inactive); under `CC(O)c1nc2ccccc2n1Cc1ccc([N+](=O)[O-])cc1` (stereo not given), 1.9% (inactive); under `COc1ccc(NC(=O)c2ccco2)cc1NC(=O)c1ccc(C#N)cc1F`, -5.8% (inactive).

Regarding `COc1ccc(CC(N)c2csc(NC(=O)Nc3ccc(C(C)C)cc3)n2)cc1` (stereo not given), the inhibition was 2.4% (inactive).

Regarding `COCc1c(C(=O)N/N=C\c2cccnc2)nnn1-c1nonc1N`, the inhibition is -1.2% (inactive). Consider `Cc1cccc(C(=O)N2CCC(c3nc4ccccc4s3)CC2)c1`, for which the inhibition was -7.6% (inactive).

Turning to `CCc1ccc(NC(=O)CS(=O)CC(=O)N2CCN(c3ccccc3F)CC2)cc1` (stereo not given), the inhibition is 0.4% (inactive).

Turning to `CN(C)C(=O)c1cccc(-c2cnc3sc(NCc4ccc5c(c4)OCO5)nn23)c1`, the inhibition was -1.9% (inactive). Next, `NC(=NC(=O)c1ccccc1)C1=C(O)CCC1=O`: -7.5% (inactive); `O=C(N/N=C\c1cccc(Br)c1)c1ccccc1-n1cccc1`: 23.2% (inactive); `CC(C)Cn1c(CCC(=O)O)ccc1-c1cccs1`: 39.7% (active). Next, `CC(=O)Oc1cc2c(C(=O)NCCN3CCOCC3)c(C)oc2c2ccccc12`: -0.1% (inactive).

Broadly, the inhibition is the drop in the measured response relative to a control, in per cent.
